Consider one molecule from ChEMBL document CHEMBL2218924, “A broad activity screen in support of a chemogenomic map for kinase signalling research and drug discovery” (Biochem J, 2013).

The structures appear in SMILES notation.

Usually residual activity stands for the signal under treatment as a percentage of the control signal.

Experiment [1] concerns the target Ephrin type-A receptor 5 (Homo sapiens) (UniProt P54756). The following applies: at 1 µM.
For experiment [2] the target is unchanged. The following applies: at 10 µM.
For experiment [3], the target named is Ephrin type-A receptor 7 (Homo sapiens) (UniProt Q15375). The following applies: at 1 µM.
For experiment [4] the target is unchanged. As to conditions: at 10 µM.
Experiment [5] deals with T1, Ephrin type-B receptor 4 (Homo sapiens) (UniProt P54760).
T1 sequence (whole entry): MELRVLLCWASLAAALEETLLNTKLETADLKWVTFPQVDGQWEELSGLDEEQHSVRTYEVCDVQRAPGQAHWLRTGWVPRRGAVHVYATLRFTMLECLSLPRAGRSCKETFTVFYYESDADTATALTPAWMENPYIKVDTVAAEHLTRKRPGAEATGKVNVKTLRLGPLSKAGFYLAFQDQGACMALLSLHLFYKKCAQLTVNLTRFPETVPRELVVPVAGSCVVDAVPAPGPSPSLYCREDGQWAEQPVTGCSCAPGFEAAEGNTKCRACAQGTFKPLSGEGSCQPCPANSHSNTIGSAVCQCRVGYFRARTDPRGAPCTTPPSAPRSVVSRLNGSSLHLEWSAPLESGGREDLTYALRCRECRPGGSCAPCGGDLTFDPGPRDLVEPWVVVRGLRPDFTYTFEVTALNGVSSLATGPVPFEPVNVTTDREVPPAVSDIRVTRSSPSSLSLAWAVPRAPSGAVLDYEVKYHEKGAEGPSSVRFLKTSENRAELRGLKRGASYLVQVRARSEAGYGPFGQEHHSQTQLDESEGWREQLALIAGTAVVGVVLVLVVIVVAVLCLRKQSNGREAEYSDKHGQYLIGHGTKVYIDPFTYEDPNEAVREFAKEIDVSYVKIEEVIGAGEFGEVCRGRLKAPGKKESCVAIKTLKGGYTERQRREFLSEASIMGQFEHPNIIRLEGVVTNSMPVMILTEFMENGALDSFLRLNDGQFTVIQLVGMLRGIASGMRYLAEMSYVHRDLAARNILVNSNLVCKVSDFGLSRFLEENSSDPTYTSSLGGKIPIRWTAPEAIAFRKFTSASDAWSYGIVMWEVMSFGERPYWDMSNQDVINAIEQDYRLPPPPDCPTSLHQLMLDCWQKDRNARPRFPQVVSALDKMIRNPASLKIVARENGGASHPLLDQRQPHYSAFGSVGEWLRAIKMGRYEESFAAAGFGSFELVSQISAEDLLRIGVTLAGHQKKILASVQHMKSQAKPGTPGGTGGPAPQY
As to conditions: at 1 µM.

Experiment [6] has as its target T1, Ephrin type-B receptor 4 (Homo sapiens). The following applies: at 10 µM.
Experiment [7] deals with Receptor tyrosine-protein kinase erbB-4 (Homo sapiens) (UniProt Q15303). The following applies: at 1 µM.
For experiment [8] the target is unchanged. The following applies: at 10 µM.
Experiment [9] deals with Focal adhesion kinase 1 (Homo sapiens) (UniProt Q05397). As to conditions: at 1 µM.
Chain of Focal adhesion kinase 1 (Homo sapiens) (Q05397 2-1052 limits assumed): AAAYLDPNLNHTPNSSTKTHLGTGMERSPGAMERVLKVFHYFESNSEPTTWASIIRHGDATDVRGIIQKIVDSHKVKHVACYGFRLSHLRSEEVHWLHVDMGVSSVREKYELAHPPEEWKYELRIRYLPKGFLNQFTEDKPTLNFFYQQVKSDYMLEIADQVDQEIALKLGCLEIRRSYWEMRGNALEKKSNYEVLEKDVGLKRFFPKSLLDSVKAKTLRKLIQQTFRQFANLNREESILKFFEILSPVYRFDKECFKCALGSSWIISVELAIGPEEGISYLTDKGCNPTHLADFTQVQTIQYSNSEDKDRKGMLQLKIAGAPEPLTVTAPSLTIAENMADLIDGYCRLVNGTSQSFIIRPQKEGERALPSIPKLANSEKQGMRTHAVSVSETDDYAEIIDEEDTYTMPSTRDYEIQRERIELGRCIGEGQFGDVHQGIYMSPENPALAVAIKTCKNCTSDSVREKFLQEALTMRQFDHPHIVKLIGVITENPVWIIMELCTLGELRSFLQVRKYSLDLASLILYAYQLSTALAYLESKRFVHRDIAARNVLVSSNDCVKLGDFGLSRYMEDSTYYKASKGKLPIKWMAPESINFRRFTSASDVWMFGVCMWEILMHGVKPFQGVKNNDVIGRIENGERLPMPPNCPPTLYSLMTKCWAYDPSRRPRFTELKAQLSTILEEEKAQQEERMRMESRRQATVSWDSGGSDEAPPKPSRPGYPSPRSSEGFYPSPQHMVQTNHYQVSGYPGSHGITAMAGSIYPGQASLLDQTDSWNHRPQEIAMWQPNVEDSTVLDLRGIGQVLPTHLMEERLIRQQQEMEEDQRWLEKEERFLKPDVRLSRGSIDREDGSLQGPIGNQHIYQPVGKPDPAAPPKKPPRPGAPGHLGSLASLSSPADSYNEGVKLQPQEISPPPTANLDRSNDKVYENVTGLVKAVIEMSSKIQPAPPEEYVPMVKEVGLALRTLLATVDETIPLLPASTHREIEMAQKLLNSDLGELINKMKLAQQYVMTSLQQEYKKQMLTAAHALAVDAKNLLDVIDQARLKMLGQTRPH

Chain of Receptor tyrosine-protein kinase erbB-4 (Homo sapiens) (Q15303 whole entry): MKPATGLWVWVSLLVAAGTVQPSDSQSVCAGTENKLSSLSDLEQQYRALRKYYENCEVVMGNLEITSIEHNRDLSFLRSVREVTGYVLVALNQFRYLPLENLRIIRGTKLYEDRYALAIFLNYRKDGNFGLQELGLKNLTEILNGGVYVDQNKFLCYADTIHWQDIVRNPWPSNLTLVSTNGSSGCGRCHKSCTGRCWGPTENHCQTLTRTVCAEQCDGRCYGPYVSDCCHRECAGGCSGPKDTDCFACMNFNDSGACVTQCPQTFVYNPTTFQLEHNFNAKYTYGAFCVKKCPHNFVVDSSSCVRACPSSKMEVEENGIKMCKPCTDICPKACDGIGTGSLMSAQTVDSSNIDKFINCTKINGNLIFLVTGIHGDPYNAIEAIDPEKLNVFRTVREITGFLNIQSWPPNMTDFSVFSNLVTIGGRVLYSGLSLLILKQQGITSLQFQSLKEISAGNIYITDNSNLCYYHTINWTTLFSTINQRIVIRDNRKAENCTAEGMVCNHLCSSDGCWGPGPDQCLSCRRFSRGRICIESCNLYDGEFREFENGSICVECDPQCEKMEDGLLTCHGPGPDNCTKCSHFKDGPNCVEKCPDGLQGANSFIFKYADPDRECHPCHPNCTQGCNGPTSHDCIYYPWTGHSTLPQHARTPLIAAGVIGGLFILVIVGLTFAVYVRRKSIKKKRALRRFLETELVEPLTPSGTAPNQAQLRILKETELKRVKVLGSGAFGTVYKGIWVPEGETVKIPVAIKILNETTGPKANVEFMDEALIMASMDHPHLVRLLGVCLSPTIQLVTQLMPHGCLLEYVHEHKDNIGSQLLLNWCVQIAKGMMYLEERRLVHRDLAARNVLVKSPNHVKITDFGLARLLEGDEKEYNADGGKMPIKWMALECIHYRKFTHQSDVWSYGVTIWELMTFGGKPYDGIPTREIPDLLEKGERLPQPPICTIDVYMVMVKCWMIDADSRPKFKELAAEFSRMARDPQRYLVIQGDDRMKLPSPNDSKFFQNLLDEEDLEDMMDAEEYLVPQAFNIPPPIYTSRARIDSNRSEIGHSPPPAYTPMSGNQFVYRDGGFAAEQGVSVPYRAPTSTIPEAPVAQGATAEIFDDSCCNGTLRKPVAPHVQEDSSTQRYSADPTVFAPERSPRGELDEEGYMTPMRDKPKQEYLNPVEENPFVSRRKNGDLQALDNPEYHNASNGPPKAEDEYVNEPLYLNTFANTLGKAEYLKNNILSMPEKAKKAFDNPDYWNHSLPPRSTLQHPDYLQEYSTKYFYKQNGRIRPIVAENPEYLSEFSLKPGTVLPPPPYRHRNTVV
Chain of Ephrin type-A receptor 5 (Homo sapiens) (P54756 whole entry): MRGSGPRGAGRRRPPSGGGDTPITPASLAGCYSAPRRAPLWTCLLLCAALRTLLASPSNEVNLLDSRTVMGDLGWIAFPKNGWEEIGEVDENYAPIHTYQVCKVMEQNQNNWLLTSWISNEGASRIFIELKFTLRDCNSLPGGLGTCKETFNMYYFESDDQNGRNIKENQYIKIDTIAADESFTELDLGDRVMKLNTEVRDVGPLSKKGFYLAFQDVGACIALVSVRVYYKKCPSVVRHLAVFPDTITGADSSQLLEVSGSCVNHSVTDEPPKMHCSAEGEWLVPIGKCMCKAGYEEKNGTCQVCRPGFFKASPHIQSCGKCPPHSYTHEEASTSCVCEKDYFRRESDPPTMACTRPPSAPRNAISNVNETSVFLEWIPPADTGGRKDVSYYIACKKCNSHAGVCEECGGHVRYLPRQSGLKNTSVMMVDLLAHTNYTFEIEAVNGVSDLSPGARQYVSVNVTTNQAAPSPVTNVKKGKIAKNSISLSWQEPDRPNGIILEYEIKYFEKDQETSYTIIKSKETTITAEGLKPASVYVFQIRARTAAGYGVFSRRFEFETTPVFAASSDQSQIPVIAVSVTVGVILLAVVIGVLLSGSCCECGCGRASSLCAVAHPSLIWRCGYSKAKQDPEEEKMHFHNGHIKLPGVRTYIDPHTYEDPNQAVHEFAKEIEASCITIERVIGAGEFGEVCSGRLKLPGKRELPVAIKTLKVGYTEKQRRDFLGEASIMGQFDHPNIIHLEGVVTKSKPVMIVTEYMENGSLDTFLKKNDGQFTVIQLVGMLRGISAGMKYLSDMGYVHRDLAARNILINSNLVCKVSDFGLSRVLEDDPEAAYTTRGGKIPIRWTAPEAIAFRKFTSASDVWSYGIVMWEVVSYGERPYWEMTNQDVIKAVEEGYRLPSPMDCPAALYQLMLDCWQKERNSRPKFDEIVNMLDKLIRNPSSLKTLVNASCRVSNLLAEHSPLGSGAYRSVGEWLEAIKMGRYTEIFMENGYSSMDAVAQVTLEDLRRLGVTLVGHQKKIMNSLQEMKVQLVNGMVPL
Chain of Ephrin type-A receptor 7 (Homo sapiens) (Q15375 28-998 limits assumed): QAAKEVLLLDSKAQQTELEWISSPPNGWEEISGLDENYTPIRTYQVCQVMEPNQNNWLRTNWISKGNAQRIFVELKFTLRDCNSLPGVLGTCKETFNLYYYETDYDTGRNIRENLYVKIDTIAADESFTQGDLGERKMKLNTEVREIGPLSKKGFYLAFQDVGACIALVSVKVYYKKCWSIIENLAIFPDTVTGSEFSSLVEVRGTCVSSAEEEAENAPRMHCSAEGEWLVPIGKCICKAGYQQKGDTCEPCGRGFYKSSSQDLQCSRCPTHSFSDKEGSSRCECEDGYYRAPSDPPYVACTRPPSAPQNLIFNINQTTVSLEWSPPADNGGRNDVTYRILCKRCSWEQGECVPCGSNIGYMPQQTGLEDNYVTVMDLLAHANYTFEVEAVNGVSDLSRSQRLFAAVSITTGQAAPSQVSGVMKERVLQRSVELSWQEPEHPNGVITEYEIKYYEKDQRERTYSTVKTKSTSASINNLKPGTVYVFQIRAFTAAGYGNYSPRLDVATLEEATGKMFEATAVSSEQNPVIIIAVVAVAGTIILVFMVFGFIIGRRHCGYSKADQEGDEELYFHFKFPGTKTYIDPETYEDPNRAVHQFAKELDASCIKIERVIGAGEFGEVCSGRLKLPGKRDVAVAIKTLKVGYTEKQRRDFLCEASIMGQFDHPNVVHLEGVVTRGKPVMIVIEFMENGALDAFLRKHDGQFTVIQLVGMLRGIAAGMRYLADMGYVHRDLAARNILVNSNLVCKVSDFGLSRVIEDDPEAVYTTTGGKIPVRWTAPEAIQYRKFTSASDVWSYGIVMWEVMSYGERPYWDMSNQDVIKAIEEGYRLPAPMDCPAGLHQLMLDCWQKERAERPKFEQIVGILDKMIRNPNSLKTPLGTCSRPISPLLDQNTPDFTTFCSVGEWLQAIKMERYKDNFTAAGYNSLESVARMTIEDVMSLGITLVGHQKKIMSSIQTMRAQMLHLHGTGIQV

Take `N#CC(C#N)=C(N)/C(C#N)=C/c1ccc(O)cc1`: the residual activity in experiment [1] was 125%; in [2], 96%; in [3], 91%; in experiment [4] it was 81%; in [5], 116%; in experiment [6] it was 119%. The residual activity worked out at 95% in [7], 76% in experiment [8] and 132% in experiment [9].
